Test results published in PubChem BioAssay (NCATS).
Records with an inconclusive call do not appear. Activity calls are given as the source filed them. The call rests on the fitted dose curve; in most records, active means well fitted inhibition curve with a large enough effect; inconclusive means small, poorly fitted or top-dose-only effect; inactive means flat fitted curve, though single readings scatter.

Experiments:
Assay in all cases: Cytotoxic Profiling of Annotated Libraries Using Quantitative High-Throughput Screening (AID 1296008); further: nearly all actives have a fitted effect of over 60% in size
Settings in all cases: Five cell lines viability, CellTiter-Glo ATP luminescence, 48-72 h; max response: stronger effect = lower value
CRL-7250 = normal cell line; test system: CRL-7250
In short: (§1)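 Cells exposed to compounds for 48 or 72 hr at 37 degrees Celsius. Viability read as ATP-coupled luminescence with CellTiter-Glo after 10 min at room temperature.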

HEK293 = test system: HEK293
In short: as §1

HaCat = test system: HaCat
In short: as §1

KB-3-1 = test system: KB-3-1
In short: as §1

NIH3T3 = test system: NIH3T3
In short: as §1

Measured: max response
On the % scale 0 is the no-effect control and ±100 the full control effect.

COc1cc(O)cc(O[C@@H]2O[C@H](CO)[C@@H](O[C@@H]3OC[C@](O)(CO)[C@H]3O)[C@H](O)[C@H]2O)c1OC
inactive: CRL-7250 2.5% | HEK293 -4.25% | HaCat | KB-3-1 | NIH3T3 2.33%

CC(=O)OC1CC(C(C)(C)O)OC2CCC3(C)OC4=C(C(=O)C=C5C(C)C(OC(C)=O)C6(C)C(C)OC546)C(O)C3C12C (stereo not given)
inactive: CRL-7250 | HEK293 -23.5% | HaCat | KB-3-1 5.34% | NIH3T3 1.94%

CCC(C)(C)C1CCc2c(sc(NC(=O)c3ccc(Br)cc3)c2C#N)C1 (stereo not given)
inactive: CRL-7250 -2.34% | HEK293 2.37% | HaCat | KB-3-1 | NIH3T3 3.88%

CCCN1CCC[C@@H](c2cccc(S(C)(=O)=O)c2)C1
inactive: CRL-7250 -1.62% | HEK293 -20.6% | HaCat -5% | KB-3-1 -6.47% | NIH3T3

C[C@@]12CC3(S(=O)(=O)O)OC(O1)[C@]1(COC(=O)c4ccccc4)[C@H]3C[C@]21O[C@@H]1O[C@H](CO)[C@@H](O)[C@H](O)[C@H]1O
inactive: CRL-7250 2.31% | HEK293 2.36% | HaCat | KB-3-1 | NIH3T3

CC(C)C[C@H](NC(=O)[C@@H]1O[C@H]1C(=O)O)C(=O)NCCCCN=C(N)N
inactive: CRL-7250 -9.88% | HEK293 -19.1% | HaCat | KB-3-1 2.43% | NIH3T3 0.0799%

C=CCC/C=C/C#CCCCCCCCC[C@H]1C(=O)O[C@H](C)[C@@H]1O
inactive: CRL-7250 0.985% | HEK293 -11.8% | HaCat | KB-3-1 -1.24% | NIH3T3 0.0642%

CC1CCC2(C(=O)O)CCC3(C)C(=CCC4C5(C)CCC(O)C(C)(C(=O)O)C5CCC43C)C2C1(C)O (stereo not given)
inactive: CRL-7250 -10.9% | HEK293 -11.5% | HaCat | KB-3-1 3.72% | NIH3T3

C=C(C(=O)O)[C@H]1C[C@]2(C)C(=O)CC[C@]23O[C@H]1C[C@@H]3C
inactive: CRL-7250 -1.57% | HEK293 -7.61% | HaCat 1.8% | KB-3-1 4.05% | NIH3T3

CC/C=C\C(O)C(O)C1=C(C)C(=O)C2(O1)C(=O)NC(OC)(C(=O)c1ccccc1)C2O (stereo not given)
inactive: CRL-7250 | HEK293 -0.178% | HaCat | KB-3-1 7.12% | NIH3T3 -1.62%

c1cc(-c2cc(C3CCNCC3)[nH]n2)ccn1
inactive: CRL-7250 -3.47% | HEK293 -20.2% | HaCat | KB-3-1 2.66% | NIH3T3

O=C(c1ccc(Cl)c([N+](=O)[O-])c1)N1CCN(c2ccccc2F)CC1
inactive: CRL-7250 -5.45% | HEK293 0.0452% | HaCat | KB-3-1 | NIH3T3

CC(C)c1ccc2c(c1)CCC1[C@](C)(C(=O)O)CCC[C@]21C (stereo not given in full)
inactive: CRL-7250 | HEK293 2.37% | HaCat | KB-3-1 -0.955% | NIH3T3

CC(CC12CCCN1C(=O)C1CCCN1C2=O)OC(N)=O (stereo not given)
inactive: CRL-7250 | HEK293 2.01% | HaCat | KB-3-1 4.48% | NIH3T3 4.31%

Cc1c(-c2ccc3c(c2)OCO3)oc2ccc(C(O)C(C)O)cc12 (stereo not given)
inactive: CRL-7250 -2.17% | HEK293 -10.1% | HaCat | KB-3-1 | NIH3T3

C=C1C(OC(C)=O)CCC2(C)CC3(O)OC(=O)C(C)=C3CC12 (stereo not given)
inactive: CRL-7250 | HEK293 -4.29% | HaCat -1.9% | KB-3-1 | NIH3T3

CC1=CC[C@@]2(C)CC[C@@](O)(C(C)C)[C@@H]2[C@@H](O)C1
inactive: CRL-7250 2.53% | HEK293 0.0265% | HaCat 1.77% | KB-3-1 | NIH3T3

COc1cc(C(=O)OCC2=CCC3C(C(=O)O)=COC(O[C@@H]4O[C@H](CO)[C@@H](O)[C@H](O)[C@H]4O)C23)ccc1O (stereo not given in full)
inactive: CRL-7250 -2.16% | HEK293 -8.64% | HaCat | KB-3-1 | NIH3T3

CC(=O)N[C@H]1[C@H](O[C@H]2CC[C@]3(C)C4CC=C5[C@@H]6CC(C)(C)CC[C@]6(C(=O)O)[C@H](O)C[C@@]5(C)[C@]4(C)CC[C@H]3C2(C)C)O[C@H](CO)[C@@H](O)[C@@H]1O (stereo not given in full)
inactive: CRL-7250 -7.8% | HEK293 -6.92% | HaCat | KB-3-1 -6.34% | NIH3T3

C/C=C/C=C/[C@@H]1O[C@](O)([C@H](CC)C(=O)NC/C=C/C=C(\C)[C@@H](OC)[C@@H](C)[C@@H]2O[C@H](/C=C/C=C/C=C(\C)C(=O)c3c(O)ccn(C)c3=O)[C@H](O)[C@@H]2O)[C@H](O)[C@H](O)C1(C)C
inactive: CRL-7250 -0.994% | HEK293 -2.35% | HaCat | KB-3-1 | NIH3T3 2.66%
